High-throughput results from PubChem.
Compounds with a hit are over-represented: about 0.99% of the library has one in this group of screens.
TRPML1 inh = inhibitors of human TRPML1 channel; Q9GZU1; TRPML1-inducible cells, Ca2+ dye fluorescence, FDSS; active compounds read low; inhibition of EC80 agonist-evoked calcium signal; activity change, negative = inhibition, % (concentration not given with the values); 0.02% of 390,000 active; AID 624415; in the data active = activity change below about -50%; inconclusive = between about -30% and that limit;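 note: stimulus is agonist 54-4 at its EC80 concentration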
Target sequence (Q9GZU1 whole entry, looked up): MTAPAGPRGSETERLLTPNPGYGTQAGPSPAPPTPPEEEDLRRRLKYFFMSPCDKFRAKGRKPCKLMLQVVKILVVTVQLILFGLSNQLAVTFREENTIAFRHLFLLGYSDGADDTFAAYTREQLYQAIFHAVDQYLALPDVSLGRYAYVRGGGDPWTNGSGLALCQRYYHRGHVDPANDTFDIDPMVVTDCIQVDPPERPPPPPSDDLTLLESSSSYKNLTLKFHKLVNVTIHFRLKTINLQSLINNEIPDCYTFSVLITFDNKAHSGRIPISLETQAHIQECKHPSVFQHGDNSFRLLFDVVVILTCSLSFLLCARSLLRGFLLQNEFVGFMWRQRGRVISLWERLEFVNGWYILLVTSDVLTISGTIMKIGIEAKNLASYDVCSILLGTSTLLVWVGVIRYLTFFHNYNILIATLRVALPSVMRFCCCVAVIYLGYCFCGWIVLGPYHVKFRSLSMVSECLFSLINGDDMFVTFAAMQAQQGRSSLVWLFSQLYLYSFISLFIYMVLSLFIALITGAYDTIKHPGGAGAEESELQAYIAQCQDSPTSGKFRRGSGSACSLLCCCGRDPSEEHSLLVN
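Tet-induced TRPML1-DL cells loaded with Ca8 no-wash calcium dye were read kinetically on FDSS. Compound addition was followed by EC80 agonist 54-4 (4 uM final); inhibition was read over 110 s.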
TRPML1 ag = agonists of human TRPML1 channel. Q9GZU1. activation, % (concentration not given with the values). 0.12% of 410,000 active. TRPML1-expressing cells, Ca2+ dye fluorescence, FDSS; in the data active = activation above about 50%; inconclusive = mostly about 30% to 49%
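Tet-induced TRPML1-DL cells, 1,500 per well, cultured overnight, were loaded with a no-wash Ca2+ dye for 45–90 min. Calcium fluorescence was recorded on the FDSS for 110 s after compound addition, before the EC80 agonist (4 uM 54-4) was added.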
TRPV1 ag = agonists of human vanilloid receptor 1 (TRPV1) | Q8NER1 | TRPV1-expressing cells, Fluo-8 calcium influx, agonist mode | activation, % at 8.33 µM | 0.19% of 320,000 active | AID 540275; in the data active = activation above about 80%; inconclusive = between about 30% and that limit
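Cells expressing TRPV1 were dye-loaded with Fluo-8 and read kinetically: 10 s baseline, 3 min after compound (agonist portion), then 2 min after EC20 capsaicin (allosteric enhancer portion). Calcium-bound dye fluorescence at 480/520 nm.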
TRHR enhancer = allosteric enhancers of human TRH receptor | enhancement, % at 2 µM | TRHR cells, fluo-8 calcium fluorescence, EC20 TRH enhancement | AID 493056 | 0.66% of 360,000 active; in the data active = enhancement above about 30%
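Enhancer read-out: after compound pinning and an initial kinetic agonist-mode read, an EC20 of TRH (10 nM final) was injected and fluo-8 calcium signal (Ex 480/Em 530) followed at 1 s/cycle for 100 cycles in TRHR-expressing cells.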
TRPV1 PAM = potentiators of human vanilloid receptor 1 (TRPV1). AID 540277. TRPV1-expressing cells, Fluo-8 calcium influx, capsaicin EC20 potentiation. potentiation, % at 8.33 µM. 0.02% of 320,000 active. Q8NER1; in the data active = potentiation above about 80%; inconclusive = between about 30% and that limit
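Cells expressing TRPV1 were dye-loaded with Fluo-8 and read kinetically: 10 s baseline, 3 min after compound (agonist portion), then 2 min after EC20 capsaicin (allosteric enhancer portion). Calcium-bound dye fluorescence at 480/520 nm.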
TRHR agonist = activates the human TRH receptor. TRHR cells, calcium flux fluo-8, FDSS agonist mode. P34981. 0.18% of 360,000 active. activation, % at 2 µM; in the data active = activation above about 30%
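Fluo-8-loaded TRHR cells; 10 s baseline, compound added, kinetic Ca2+ fluorescence read 1/s, agonist mode.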
Each line names hits and unclear results; the compound was inactive in the other large screens; ! = not confirmed by another sample.

CCc1ccc(Nc2nnc(SC3CCOC3=O)s2)cc1 (configuration not stated)	TRPV1 ag 82
CS(=O)(=O)N1CCc2cc(C(=O)Nc3ccc(Cl)cc3)ccc21	TRPV1 ag 84
O=C(Nc1cc(C(F)(F)F)ccc1Cl)c1cc(-c2ccc3c(c2)OCCO3)on1	none (no result: TRPV1 ag, TRPV1 PAM)
CCCS(=O)(=O)c1c(S(=O)(=O)CCC)c2cc(C(C)(C)C)ccn2c1C(=O)c1ccccc1	none (no result: TRPV1 ag, TRPV1 PAM)
COc1ccc(C(=O)Nc2cccc(-c3nc4cccnc4s3)c2C)c(OC)c1	none (no result: TRPV1 ag, TRPV1 PAM)
O=C(CCc1ccccc1)NC1CC(=O)N(c2cccc(F)c2)C1 (configuration not stated)	TRHR enhancer 37 (no result: TRPV1 ag, TRPV1 PAM)
COc1ccc([C@]23Cc4cc(OC)c(OC)cc4C(O2)C2=C(CCCC2=O)O3)cc1	none (no result: TRPML1 inh, TRPML1 ag)
Cc1nc2cc3ccccc3cc2n1C	none
Cc1ccccc1-c1ccc(/C=C2/SC(N3CCOCC3)=NC2=O)o1	TRPV1 ag 84
CC(C)(C)C(=O)NC(=S)NNC(=O)c1ccc(Cl)cc1Cl	TRPML1 ag 66, TRPV1 ag inconclusive, TRHR agonist 102
CC(C)=CNNC(=O)c1ccc(O)cc1	none (no result: TRPML1 inh, TRPV1 ag, TRHR enhancer, TRPV1 PAM, TRHR agonist)
O=C(NCc1ccccc1Cl)C1CCCN(c2ncnc3c2nc2n3CCCCC2)C1 (configuration not stated)	TRPV1 ag 81
O=C(Nc1ccc(N2CCCC2)cc1)c1cccc(Cl)c1Cl	TRPV1 ag 81
Cc1nc2ccc(S(=O)(=O)N3CCN(S(=O)(=O)c4c(F)cccc4F)CC3)cc2s1	none (no result: TRPML1 inh, TRPML1 ag, TRPV1 ag, TRPV1 PAM)
Cn1c2cc(S(C)(=O)=O)sc2c2cnn(Cc3ccccc3F)c(=O)c21	none (no result: TRPML1 inh, TRPML1 ag, TRPV1 ag, TRPV1 PAM)
O=C(CCC(=O)Nc1ccccc1)N/N=C/c1ccco1	TRHR enhancer 38
Cc1cccc(OCc2nnc(SCC(=O)NCC3CCCO3)n2C)c1 (configuration not stated)	TRHR enhancer 37
O=C(COc1ccc(Br)cc1)NCCN1CCCC1	TRHR enhancer 30
CCCCOc1ccc(C(=O)Nc2cc(-c3cn4cccnc4n3)ccc2OC)cc1	none (no result: TRPV1 ag, TRPV1 PAM)
Cn1c(SCC(=O)NCC2CCCO2)nnc1-c1ccc(S(=O)(=O)N2CCCC2)cc1 (configuration not stated)	TRHR enhancer 38
Cc1cc(C(F)F)n2nc(C(=O)Nc3cccc(Cl)c3C)nc2n1	none (no result: TRPV1 ag, TRPV1 PAM)
CCOC(=O)c1c(C)oc2nc(C)nc(NCCCN3CCN(c4ccccc4)CC3)c12	none (no result: TRPV1 ag, TRPV1 PAM)
Cc1ccc(/C=C/C2=NN(C)C(=O)CC2)cc1	TRHR enhancer 30, TRPV1 PAM inconclusive
Oc1ccc(N2CCN(c3ncnc4sc(-c5ccccc5)cc34)CC2)cc1	none
CCN(CC)c1ccc2cc(C(=O)Nc3cccnc3N3CCOCC3)c(=O)oc2c1	none (no result: TRPML1 inh, TRPML1 ag)
Cc1ccc(C2C(C#N)=C(N)SC(N)=C2C#N)c(C)c1	TRPML1 ag 64
CC(C)(C)C(=O)NC(=S)NNC(=O)c1ccc(-c2ccccc2)cc1	TRPML1 ag 80, TRPV1 ag inconclusive, TRHR agonist 58
CC(Oc1ccccc1Cl)C(=O)Nc1ccc(S(=O)(=O)N2CCCC2)cc1 (configuration not stated)	TRHR enhancer 34
CCOc1ccc(NC(=O)CSc2nc3ccccc3nc2N2CCOCC2)cc1	TRHR enhancer 34!
CCOC(=O)c1c(C)oc2nc(C)nc(NCCCN3CCN(c4cccc(C)c4)C(C)C3)c12 (configuration not stated)	TRPML1 inh inconclusive, TRHR enhancer 38 (no result: TRPV1 ag, TRPV1 PAM)
O=C(NC1CCN(Cc2ccccc2)CC1)C1CCCN(S(=O)(=O)c2cccc3nonc23)C1 (configuration not stated)	TRHR enhancer 36
COC(=O)CN(C)C(=O)c1ccccc1OC1CCN(S(C)(=O)=O)CC1	TRHR enhancer 35
CC(C)NC(=S)NC(c1ccccc1)(c1ccccc1)c1ccccc1	TRPML1 ag 70, TRPV1 ag inconclusive
CCCCN(C(=O)C1CC(=O)N(Cc2ccc(C)cc2)C1)c1c(N)n(CCCC)c(=O)[nH]c1=O (configuration not stated)	none
CCOC(=O)c1ccc(NC(=O)Cn2nc(C)c3nn(-c4ccc(Cl)cc4)c(C)c3c2=O)cc1	TRHR enhancer 34 (no result: TRPV1 ag, TRPV1 PAM)
CCCCN(C(=O)C1CC(=O)N(CCc2ccc(OC)c(OC)c2)C1)c1c(N)n(CCCC)c(=O)[nH]c1=O (configuration not stated)	TRHR enhancer 30
C/C(=C\C(=O)c1ccc(Br)cc1)NCc1ccccc1	none
COc1cc(OC)c(/C=C/c2ccccn2)c(OC)c1	none (no result: TRPML1 inh, TRPV1 ag, TRHR enhancer, TRPV1 PAM, TRHR agonist)
COc1ccc(Cn2c(=O)[nH]c3cc(C(=O)N4CCN(Cc5ccccc5)CC4)ccc3c2=O)cc1	none
CCOC(=O)c1ccc(NC(=O)C(CC)Sc2nc3ncccc3o2)cc1 (configuration not stated)	none (no result: TRPV1 ag, TRPV1 PAM)
NS(=O)(=O)c1ccc(NC=C2C(=O)OC3(CCCCC3)OC2=O)cc1	TRHR enhancer 33
Cc1cccc(N(C(=O)c2csnn2)C(C(=O)NC2CCCC2)c2ccncc2)c1 (configuration not stated)	none
O=C(NC1CCCN(Cc2ccc(Cl)cc2)C1)C1CCC1 (configuration not stated)	TRHR enhancer 31
O=C1CC(c2cc(F)cc(F)c2)c2cc3c(cc2N1)OCO3 (configuration not stated)	none (no result: TRPV1 ag, TRPV1 PAM)
COC(c1ccccc1)(c1ccccc1)C(Oc1nccc(C)n1)C(=O)O (configuration not stated)	TRHR enhancer 31
C/C(=C\C(=O)c1ccc(Br)cc1)NCc1ccc(C)cc1	TRHR enhancer 40
Cc1ccc(OCC(=O)NCCN2CCCC2)cc1	none
C/C(=N\NC(=S)NC(C)C)c1ccccc1	none (no result: TRPML1 inh, TRPML1 ag)
Cc1cc(/C=C2/C(=O)N(C)C(=S)N2C)ccc1N1CCCC1	TRPML1 ag inconclusive
O=C(CNC(=O)c1ccc(F)cc1)OCc1cc(=O)n2nc(C3CC3)sc2n1	none (no result: TRPV1 ag, TRPV1 PAM)
CC(C)CN1C(=O)c2ccc(NC(=O)c3cccs3)cc2C1=O	TRPV1 ag inconclusive, TRHR enhancer 38
COc1ccc2nc(S(=O)Cc3ncc(C)c(OC)c3C)[nH]c2c1 (configuration not stated)	TRHR enhancer 32
CCCc1cc(Nc2ccccc2C)n2ncnc2n1	TRHR enhancer 35
CCCCn1c(N)c(N(CC)C(=O)C2CCCC2)c(=O)[nH]c1=O	TRHR enhancer 36
Cc1ccc(-c2cnc(NCc3c(F)cccc3Cl)n2C)cc1	none (no result: TRPV1 ag, TRPV1 PAM)
CCn1cc(S(=O)(=O)c2cccc(Cl)c2)c(=O)c2cc(F)c(N3CCN(C)CC3)cc21	none (no result: TRPV1 ag, TRPV1 PAM)
CCCCC(OC(=O)CNC(=O)c1ccccc1)C(=O)Nc1cc(C(F)(F)F)ccc1Cl (configuration not stated)	none (no result: TRPML1 inh, TRPML1 ag, TRPV1 ag, TRPV1 PAM)
CCOCc1c(C(=O)Nc2cc(OCC)c(N3CCOCC3)cc2OCC)oc2ccccc12	none
COc1cccc(NC(=O)Nc2cc(-c3cn4cccnc4n3)ccc2C)c1	none (no result: TRPV1 ag, TRPV1 PAM)
COC(=O)C(C)(C)ONC(=O)Nc1ccccc1[N+](=O)[O-]	TRHR enhancer 31
